Reference: PubChem BioAssay AID1159580 (chemical genetic matrix, 2015)
Where “and” joins values, the source holds several entries; their conditions need not be identical. Equal entries are not always repeated. Hit rate of the full screen: of about 5,500 compounds, about 2,000 (36%) were called active. Roughly 18% stayed inconclusive and do not appear here. No stated cut-off is given here; in the data, active means normalized growth mostly below about 0.91 (no sharp cut-off); inconclusive means no clear call, values can overlap the other calls; inactive means mostly above about 0.92. The list shows a part of the results.

Experiment: chemical genetic growth profiling, strain panel (AID 1159580);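 further: tested at 20 µM; growth read once vehicle control cultures reached saturation at 30 °C; 1 = growth at the plate median or of vehicle wells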
Details: S. cerevisiae deletion strains, growth OD

Measured: normalized growth

COC(=O)C[C@H]1C(C)(C)C(=O)[C@@H]2CC3=C(CC[C@]4(C)C3=CC(=O)O[C@H]4c3ccoc3)[C@@]1(C)C2=O
inactive: locus YAL021C, strain ccr4, stronger effect = lower value 1.02 | locus YAL026C, strain drs2, stronger effect = lower value 0.985 | locus YAL030W, strain snc1, stronger effect = lower value 0.979 | locus YBL061C, strain skt5, stronger effect = lower value 0.986 | locus YBR009C, strain hhf1, stronger effect = lower value 0.983 | locus YBR021W, strain FUR4, stronger effect = lower value 0.992 | locus YBR023C, strain chs3, stronger effect = lower value 0.976 | locus YBR171W, strain sec66, stronger effect = lower value 0.947 | locus YBR229C, strain ROT2, stronger effect = lower value 1 | locus YBR231C, strain swc5, stronger effect = lower value 0.968 | locus YBR279W, strain paf1, stronger effect = lower value 0.988 | locus YCL011C, strain gbp2, stronger effect = lower value 0.953 | locus YCL016C, strain dcc1, stronger effect = lower value 0.993 | locus YCL029C, strain bik1, stronger effect = lower value 1.02 | locus YCL061C, strain MRC1, stronger effect = lower value 1 | locus YCL069W, strain vba3, stronger effect = lower value 0.958 | locus YCR088W, strain abp1, stronger effect = lower value 0.96 | locus YDL005C, strain med2, stronger effect = lower value 0.966 | locus YDL035C, strain GPR1, stronger effect = lower value 0.996 | locus YDL040C, strain nat1, stronger effect = lower value 0.966 | locus YDL074C, strain BRE1, stronger effect = lower value 1 | locus YDL101C, strain DUN1, stronger effect = lower value 1 | locus YDL134C, strain PPH21, stronger effect = lower value 1 | locus YDL185W, strain tfp1, stronger effect = lower value 1.01 | locus YDL192W, strain arf1, stronger effect = lower value 1.02 | locus YDR001C, strain nth1, stronger effect = lower value 0.979 | locus YDR069C, strain doa4, stronger effect = lower value 0.961 | locus YDR101C, strain arx1, stronger effect = lower value 1.01 | locus YDR137W, strain rgp1, stronger effect = lower value 1 | locus YDR159W, strain sac3, stronger effect = lower value 0.962 | locus YDR162C, strain NBP2, stronger effect = lower value 1.01 | locus YDR195W, strain ref2 0.956 | locus YDR297W, strain sur2, stronger effect = lower value 0.977 | locus YDR318W, strain mcm21, stronger effect = lower value 1.02 | locus YDR334W, strain swr1, stronger effect = lower value 0.961 | locus YDR335W, strain msn5, stronger effect = lower value 0.968 | locus YDR388W, stronger effect = lower value 1.01 | locus YDR392W, strain spt3, stronger effect = lower value 0.96 | locus YDR502C, strain sam2, stronger effect = lower value 1 | locus YEL003W, strain gim4, stronger effect = lower value 0.973 | locus YEL037C, strain rad23, stronger effect = lower value 0.962 | locus YEL061C, strain CIN8 (second series), stronger effect = lower value 0.958 | locus YEL061C, strain CIN8, stronger effect = lower value 0.999 | locus YER015W, strain faa2, stronger effect = lower value 0.985 | locus YER016W, strain bim1, stronger effect = lower value 0.971 | locus YER110C, stronger effect = lower value 1.02 | locus YER111C, strain swi4, stronger effect = lower value 0.953 | locus YER155C, strain BEM2 (second series), stronger effect = lower value 0.988 | locus YER155C, strain BEM2, stronger effect = lower value 1 | locus YER167W, strain BCK2, stronger effect = lower value 1.01 | locus YFR010W, strain ubp6, stronger effect = lower value 0.961 | locus YGL078C, strain dbp3, stronger effect = lower value 1.03 | locus YGL086W, strain mad1, stronger effect = lower value 1 | locus YGL167C, strain pmr1, stronger effect = lower value 0.988 | locus YGL173C, strain kem1, stronger effect = lower value 0.975 | locus YGL227W, strain vid30, stronger effect = lower value 0.976 | locus YGL240W, strain doc1, stronger effect = lower value 0.954 | locus YGL248W, strain PDE1, stronger effect = lower value 1.01 | locus YGL253W, strain hxk2, stronger effect = lower value 0.951 | locus YGR135W, strain pre9, stronger effect = lower value 1.01 | locus YGR229C, strain SMI1, stronger effect = lower value 1.01 | locus YGR252W, strain gcn5, stronger effect = lower value 1 | locus YHR013C, strain ard1, stronger effect = lower value 0.981 | locus YHR027C, strain rpn1, stronger effect = lower value 0.994 | locus YHR030C, strain SLT2, stronger effect = lower value 0.985 | locus YHR079C, strain IRE1 (second series), stronger effect = lower value 1.02 | locus YHR079C, strain IRE1, stronger effect = lower value 0.974 | locus YHR094C, strain hxt1, stronger effect = lower value 1.01 | locus YHR129C, strain ARP1, stronger effect = lower value 0.998 | locus YHR142W, strain chs7, stronger effect = lower value 0.965 | locus YHR200W, strain rpn10, stronger effect = lower value 0.996 | locus YIL066C, strain RNR3, stronger effect = lower value 0.999 | locus YIL073C, strain SPO22, stronger effect = lower value 1.09 | locus YIL125W, strain kgd1, stronger effect = lower value 1.01 | locus YIR030C, strain dcg1, stronger effect = lower value 1.02 | locus YJL092W, strain hpr5, stronger effect = lower value 0.964 | locus YJL095W, strain BCK1 (second series), stronger effect = lower value 0.99 | locus YJL095W, strain BCK1, stronger effect = lower value 1.01 and 0.983 | locus YJL115W, strain asf1, stronger effect = lower value 0.97 | locus YJL129C, strain trk1, stronger effect = lower value 0.959 | locus YJL134W, strain LCB3, stronger effect = lower value 1 | locus YJL154C, strain vps35, stronger effect = lower value 0.966 | locus YJL164C, strain tpk1, stronger effect = lower value 0.994 | locus YJL166W, strain qcr8, stronger effect = lower value 0.973
